# Assay outcomes: PubChem, National Center for Advancing Translational Sciences (NCATS)
# Compounds with a hit are over-represented: about 1% of the library has one in this group of screens.
# Eya2 phos inh – Eya2 (human) phosphatase inhibition; O00167; recombinant Eya2, OMFP fluorescence dephosphorylation (OMFP is methylfluorescein phosphate); Potency, µM (series often up to 76.9 µM), for the others: at the top dose activity, negative = inhibition, actives largely listed as inhibitors; 330,000 tested, 0.006% active; AID 488837
#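 Eya2 protein (added as 0.2 uM solution) was preincubated with compound for 10 min at ambient temperature in 50 mM HEPES pH 7.5, 50 mM NaCl, 5 uM MgCl2, 0.05% BSA, 1 mM DTT. OMFP (added at 50 uM) then reacted 10 min; fluorescence read at 485/525 nm.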
# GALK inh – inhibitors of human galactokinase; Potency, µM (doses to about 57.5 µM), for the others: top-dose activity change, negative = inhibition, actives largely listed as inhibitors; P51570; AID 1868; Purified GALK, Kinase-Glo residual ATP luminescence; 270,000 tested, 0.007% active
#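 The enzyme phosphorylates galactose (100 uM) using ATP (35 uM); inhibition is detected as higher residual ATP, quantified by bioluminescence after 1 h reaction at room temperature, pH 8.0.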
# USP2a inh – blocks human ubiquitin-specific protease USP2a. O75604. USP2 core, Ub-CHOP2 coupled fluorogenic reporter, 485/531. Potency, µM (titrated, usually from 38.3 µM), without a hit: at the highest dose activity change, negative = inhibition, hits mostly inhibitors. 330,000 tested, 0.01% active. AID 463254;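 note: plate controls were DMSO wells for no effect and full inhibition by NEM control for full effect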
#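 Deubiquitinase activity read as fluorescence (485/531 nm) after Ub-CHOP2 cleavage activates the enterokinase reporter on its substrate; USP2 core 10nM, Ub-CHOP2 and substrate 25nM each, 30min compound preincubation then 60min RT; data normalized to NEM, curves fitted.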
# RGS4 inh – blocks human RGS4-accelerated GTP hydrolysis; P49798; Transcreener GDP fluorescence polarization, RGS4-accelerated GTP hydrolysis; Potency, µM (top dose mostly 114 µM), for the others: at the top dose activity change, negative = inhibition, usual class: inhibitors; 390,000 tested, 0.039% active; AID 504845; note: nearly all actives have a fitted effect of over 75% in size
#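 MLSMR compounds (23 nl, pin-transferred) preincubated 10 min at room temperature with a 500nM (2x) first reagent, then RGS4 at 900nM (2x) plus Transcreener GDP mix added; fluorescence polarization (620/688 nm) read before and after 90 min at 30 °C.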
# TrxR1 substrate – rat thioredoxin reductase 1 substrate activity; purified TrxR1 substrate turnover, NADPH consumption readout; O89049; AID 588456; Potency, µM (doses to about 114 µM), inactives show at the top dose activity change, negative = substrate turnover; 390,000 tested, 0.01% active; note: nearly all actives have a fitted effect of over 50% in size
# Target sequence (O89049 whole entry, looked up): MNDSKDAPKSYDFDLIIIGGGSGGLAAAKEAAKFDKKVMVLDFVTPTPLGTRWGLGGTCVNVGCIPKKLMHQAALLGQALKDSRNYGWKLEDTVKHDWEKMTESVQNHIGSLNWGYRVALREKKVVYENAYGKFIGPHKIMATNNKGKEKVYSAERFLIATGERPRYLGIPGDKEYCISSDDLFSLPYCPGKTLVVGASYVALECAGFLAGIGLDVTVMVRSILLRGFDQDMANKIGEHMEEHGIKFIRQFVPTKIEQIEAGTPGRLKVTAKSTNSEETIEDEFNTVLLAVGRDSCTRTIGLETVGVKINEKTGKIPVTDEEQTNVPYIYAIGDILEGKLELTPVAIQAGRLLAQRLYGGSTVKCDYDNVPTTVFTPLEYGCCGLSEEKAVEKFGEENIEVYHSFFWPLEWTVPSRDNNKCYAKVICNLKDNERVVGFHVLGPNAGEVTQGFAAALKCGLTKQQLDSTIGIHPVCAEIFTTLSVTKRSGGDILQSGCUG
#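 Rat TrxR1, dispensed at 90 nM, was prereduced with 400 uM NADPH (final) for 5 min at ~22 deg C, then incubated with compound 15 min before 400 uM selenite. A first-read NADPH fluorescence drop versus no-compound background flagged substrates.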
# rTrxR1 inhibitor – blocks rat thioredoxin reductase 1. O89049. recombinant rTrxR1, NADPH fluorescence consumption, selenite substrate. Potency, µM (top dose mostly 114 µM), for the others: at the top dose activity change, negative = inhibition, most hits filed as inhibitors. 390,000 tested, 1% active. AID 588453; note: nearly all actives have a fitted effect of over 65% in size
#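 Rat TrxR1 (90 nM in the dispensed reagent) was pre-reduced with 400 uM NADPH for 5 min at room temperature, then incubated with compound for 15 min. After 400 uM selenite was added, NADPH fluorescence (Ex 340/Em 450 nm) was followed for 8 min.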
# * marks the source's active call; other numbers are inactive results; i = inactive; u = inconclusive; x = not tested or not shown; [ ] = another dose, or the depositor's remark. Calls come from the whole dose curve; as a rule, active = well fitted curve in the direction sought with a large enough effect; inconclusive = small, poorly fitted or top-dose-only effect, or another doubt; inactive = no such curve, though single readings can be large; an effect the other way counts as inactive or inconclusive. Unless noted, % is set by controls: 0 for no effect and ±100 for the full control effect; potency is the fitted concentration of half-maximal effect.
SMILES,Eya2 phos inh,GALK inh,USP2a inh,RGS4 inh,TrxR1 substrate,rTrxR1 inhibitor
CCOC(=O)c1c(-n2c(C)cc(/C=C3/C(=O)NC(=O)N(CC)C3=O)c2C)sc2c1CCCC2,x,x,x,-19.4%,-11.2%,-9.2%[57.1 µM]
CC(=O)NCC(N)C(=O)c1ccc(Cl)c(Cl)c1 (stereo unspecified),x,x,x,x,9.5%,11.1%
COc1ccccc1CN1CCCCC1c1cccnc1 (stereo unspecified),-29.9%,-0.2%,-0.1%,-16.1%,-2.9%,10.0%
COc1ccc(N2C(=O)NC(=O)/C(=C\c3ccc([N+](=O)[O-])s3)C2=O)cc1,16.2%,3.1%,-0.4%,u,-2.9%[57.1 µM],25.1µM*
O=c1[nH]c(=S)[nH]c(O)c1/C=C1/C=c2ccccc2=N1,-2.2%,-19.9%,2.5%,-53.5%,-3.3%,20µM*
COc1ccccc1N1C(=O)NC(=O)/C(=C/c2ccc([N+](=O)[O-])s2)C1=O,4.0%,x,2.1%,u,-9.0%,u
N#CC(C#N)=Cc1ccc(N2CCOCC2)cc1,-4.7%,-1.0%,0.0%,-15.3%[11.4 µM],-8.7%,70.8µM*
O=P1(Oc2ccccc2)CC=CC(COCc2ccccc2)O1 (stereo unspecified),x,x,x,-3.7%,-2.7%,14.3%
C[C@]12CCC3C(CC[C@]4(O)C[C@@H](O)CC[C@]34C=O)[C@@]1(O)CC[C@@H]2C1=CC(=O)OC1 (stereo partly specified),x,x,x,i,x,x
COc1ccc(N2C(=O)CS(=O)C(c3ccccc3)C2=O)cc1 (stereo unspecified),10.0%,7.4%,-3.1%,u,2.7%,50.1µM*
CN[C@@H]1C[C@H](c2ccc(Cl)c(Cl)c2)c2ccccc21,x,x,x,i,x,x
O=C(O)CCn1cc(C=C2C(=O)NC(=S)NC2=O)c(-c2cc3ccccc3oc2=O)n1,5.8%,-2.7%,8.4%,u,2.9%,7.08µM*
CCN(CC)c1ccc(/C=C/[N+](=O)[O-])cc1,14.2%,-0.2%,1.4%,u,-7.6%,u
O=C1NC(=O)N(Cc2ccc(F)cc2)C(=O)/C1=C\c1ccc([N+](=O)[O-])s1,-4.4%,x,0.4%,u,-10.8%,39.8µM*
O=C1C(Cl)=CC(=Nc2ccc(O)cc2)C=C1Cl,0.2%,x,-10.3%,u,-2.9%,1.58µM*
O=C1NC(=O)N(c2ccccc2)C(=O)/C1=C/c1ccoc1,u,3.4%,25.2%,u,-3.8%[57.1 µM],u
Cc1ccc(/C=C2\C(=O)NC(=O)N(CC3CCCO3)C2=O)s1 (stereo unspecified),18.9%,0.1%,2.0%,u,-9.4%,39.8µM*
COc1ccc(CC(=O)N2CCN(C)CC2)cc1,-0.1%,0.1%,0.0%,36.6%,3.7%,-2.3%
Clc1ccc(N2CCNCC2)nn1,5.5%,7.1%,4.4%,-26.0%,9.3%[57.1 µM],-4.3%[57.1 µM]
O=C1NC(=O)N(c2ccccc2)C(=O)/C1=C/c1ccc(Sc2ccccc2)o1,1.2%,3.3%,6.5%,u,-3.8%,14.1µM*
O=C1NC(=S)N(c2ccccc2)C(=O)/C1=C/c1ccco1,1.7%,3.2%,u,-109.2%[56.9 µM],-6.2%,20µM*
ClCCN(CCCl)c1ccc(/C=C/c2ccnc3ccccc23)cc1,x,x,x,x,-15.0%,-16.4%
N[C@@H](Cc1cc(I)c(O)c(I)c1)C(=O)O,4.6%,x,1.0%,-47.3%,-3.3%,12.6µM*
COc1ccc(N2C(=O)CC(N3CCC(n4c(=O)[nH]c5ccccc54)CC3)C2=O)cc1 (stereo unspecified),-5.2%,5.4%,-1.2%,6.4%,11.9%,u
CC(C)(O)[C@@H]1C2OC(=O)[C@@H]1[C@]1(O)C[C@H]3O[C@]34C(=O)O[C@H]2[C@]14C (tested in a mixture with another compound),-2.4%,x,x,19.3%[56.9 µM],9.3%[57.1 µM],18.5%[57.1 µM]
SMILES,Eya2 phos inh,GALK inh,USP2a inh,RGS4 inh,TrxR1 substrate,rTrxR1 inhibitor
C=CCN1C(=O)/C(=C/c2cccs2)C(=O)NC1=S,-7.7%,-1.8%,0.4%,u,-10.5%,10µM*
CCOP1(=O)C=C(Sc2ccc([N+](=O)[O-])cc2[N+](=O)[O-])C(C)(C)O1 (stereo unspecified),x,x,x,-18.1%,-16.4%,14.1µM*
COc1cccc(N2C(=O)NC(=O)/C(=C/c3ccc([N+](=O)[O-])s3)C2=O)c1,6.0%,0.1%,0.0%,u,-5.6%[57.1 µM],u
CC1=C(O)C(=O)[C@@H]2O[C@@H]2C1=O,x,x,x,i,x,x
COc1ccc(CN2C(=O)NC(=O)/C(=C/c3ccc([N+](=O)[O-])s3)C2=O)cc1,-7.0%,0.2%,-1.6%,u,-5.4%,39.8µM*
O=C1NC(=O)C(=Cc2ccc(N3CCN(C(=O)c4ccccc4)CC3)c([N+](=O)[O-])c2)C(=O)N1,1.9%,0.2%,1.3%,u,-9.4%,10µM*
COc1ccc(C(=O)N2CCC3(CC2)OCCO3)cc1,5.8%,4.8%,-0.7%,17.2%,2.6%,4.3%
NS(=O)(=O)c1cc(C(=O)OCC(=O)Nc2ccc3[nH]c(=O)[nH]c3c2)ccc1Cl,2.2%,x,-0.1%,u,4.5%,9.2%
CC[C@H](C)/C=C(C)/C=C/C1=CC2=C(Cl)C(=O)[C@](C)(OC(C)=O)C(=O)C2=CO1,4.4%,x,-1.3%,u,-2.2%,50.1µM*
O=C(O)Cc1cccnc1C(=O)O,x,x,x,i,x,x
Cc1cc(=O)oc2c3c(cc(OCC(=O)N4CCC[C@H]4C(=O)O)c12)OC(C)(C)CC3,-21.5%,x,-0.7%,-20.3%,743.0%,u
